These results are taken from PubChem BioAssay (NCI).

Among the test systems are SK-MEL-2 melanoma; EKVX NSCLC; SN12C renal; UO-31 renal; TK-10 renal; ACHN renal; CAKI-1 renal; A498 renal; CCRF-CEM leukemia; MOLT-4 leukemia; SR leukemia; RPMI-8226 leukemia; OVCAR-8 ovarian; OVCAR-5 ovarian; OVCAR-4 ovarian; SK-OV-3 ovarian; IGROV1 ovarian; OVCAR-3 ovarian; HS 578T breast; NCI/ADR-RES ovarian.
Assay in all cases: NCI-60 one-dose screen, 48 h (100 = growth as untreated, 0 = no growth, -100 = all killed)
Conditions in all cases: 10 µM

About 83,000 compounds went through this panel and 20% of them were active in at least one assay; those are over-represented in the sample as a whole.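 Testing used 96-well plates and a 48-hour single-concentration exposure. Example: -40 means 40% of the starting cells died.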 Values without a mark were called inactive. Activity calls are given as the source filed them. Rule for the calls: active = growth percent below 10; inactive = the rest.

Turning to `N#Cc1ccc(C(=O)CSc2nccc(Nc3ccc(C(=O)O)cc3)n2)cc1`, the growth in the assay with SK-MEL-2 melanoma is 106%; in the assay with EKVX NSCLC, 108%; with SN12C renal, 103%; in the assay on UO-31 renal, 84.7%; in the assay with TK-10 renal it was 110%; in the assay on ACHN renal, 107%. In addition, the growth in the assay on CAKI-1 renal was 99.7%; with A498 renal, 95.7%; in the assay on CCRF-CEM leukemia it was 94%; in the assay on MOLT-4 leukemia, 104%; in the assay on SR leukemia, 106%; in the assay with RPMI-8226 leukemia, 108%. Moreover, the growth in the assay on OVCAR-8 ovarian is 106%; in the assay on OVCAR-5 ovarian it was 102%; in the assay on OVCAR-4 ovarian, 115%; in the assay with SK-OV-3 ovarian, 106%; with IGROV1 ovarian, 102%; with OVCAR-3 ovarian it was 110%. Also, the growth in the assay on HS 578T breast is 98.7%; in the assay on NCI/ADR-RES ovarian, 108%.

Consider `COc1cc(/C=C2\CCCC3=C2N=C2SC(C)=CN2C3c2cc(OC)c(OC)c(OC)c2)cc(OC)c1OC` (centres undefined), for which the growth with SK-MEL-2 melanoma is -19.6% (active); with EKVX NSCLC, 19.6%; with SN12C renal it was -23.6% (active); with UO-31 renal it was -37.2% (active); in the assay with TK-10 renal, 2.25% (active); with ACHN renal it was -78.6% (active). Besides, the growth in the assay on CAKI-1 renal is 11.1%; with A498 renal, -30.9% (active); with CCRF-CEM leukemia, 1.41% (active); with MOLT-4 leukemia it was 1.02% (active); in the assay with SR leukemia it was 0.0832% (active); with RPMI-8226 leukemia, -17% (active). The growth in the assay on OVCAR-8 ovarian was -9.4% (active); in the assay on OVCAR-5 ovarian it was -15% (active); in the assay on OVCAR-4 ovarian, 39.6%; in the assay with SK-OV-3 ovarian, 19.3%; in the assay on IGROV1 ovarian, 2.86% (active); with OVCAR-3 ovarian it was -2.36% (active). The figures for the growth in the assay with HS 578T breast and with NCI/ADR-RES ovarian were 49.9% and 1.74% (active), respectively.

In the case of `COc1ccc2cc(-c3nc4ccccc4s3)c(Cl)nc2c1OC`, the growth was 95.8% in the assay on SK-MEL-2 melanoma; 100% in the assay with EKVX NSCLC; 99.9% in the assay on SN12C renal; 64% in the assay on UO-31 renal; 118% with TK-10 renal; 96.6% in the assay on ACHN renal. For the same compound, the growth is 94.5% in the assay on CAKI-1 renal; 93.1% in the assay with A498 renal; 104% with CCRF-CEM leukemia; 92.7% in the assay with MOLT-4 leukemia; 87.6% in the assay with SR leukemia; 101% in the assay with RPMI-8226 leukemia. The growth was 103% with OVCAR-8 ovarian; 105% in the assay with OVCAR-5 ovarian; 94.6% in the assay with OVCAR-4 ovarian; 93.4% in the assay with SK-OV-3 ovarian; 103% in the assay on IGROV1 ovarian; 91.5% in the assay with OVCAR-3 ovarian. In addition, the growth with HS 578T breast is 89.9%; with NCI/ADR-RES ovarian, 99.8%.

Consider `CCCC1(CN2c3ccccc3Sc3ccc(Cl)cc32)CCN(CC)C1` (centres undefined), for which the growth was -3.45% (active) in the assay with SK-MEL-2 melanoma; -12.8% (active) in the assay on EKVX NSCLC; 23.1% in the assay with SN12C renal; -1.01% (active) with UO-31 renal; -56.6% (active) in the assay with TK-10 renal; 0.109% (active) in the assay with ACHN renal. Moreover, the growth is -14.2% (active) in the assay with CAKI-1 renal; 8.05% (active) in the assay with A498 renal; -11.2% (active) with CCRF-CEM leukemia; -27.9% (active) with MOLT-4 leukemia; -50.1% (active) with SR leukemia; -43.2% (active) in the assay with RPMI-8226 leukemia. Further, the growth is -41.2% (active) in the assay with OVCAR-8 ovarian; 8.89% (active) in the assay with OVCAR-5 ovarian; 28.3% in the assay with OVCAR-4 ovarian; 21.7% with SK-OV-3 ovarian; -42.7% (active) in the assay with IGROV1 ovarian; 2.48% (active) in the assay with OVCAR-3 ovarian. The values for the growth in the assay on HS 578T breast and in the assay on NCI/ADR-RES ovarian were -22.8% (active) and 31.4%, respectively.

On to `COc1ccc(/C(C#N)=C/c2cccc(OC)c2OC)cc1`, for which the growth was 77.1% in the assay with SK-MEL-2 melanoma; 99.9% with EKVX NSCLC; 89.8% with SN12C renal; 78.1% in the assay on UO-31 renal; 96.7% in the assay with TK-10 renal; 99% with ACHN renal. In addition, the growth is 74.7% with CAKI-1 renal; 87.2% with A498 renal; 80.5% in the assay on CCRF-CEM leukemia; 82.8% in the assay on MOLT-4 leukemia; 41.2% in the assay on SR leukemia; 91.1% with RPMI-8226 leukemia. The growth in the assay with OVCAR-8 ovarian was 96%; in the assay with OVCAR-5 ovarian, 97.7%; in the assay on OVCAR-4 ovarian it was 98.8%; in the assay with SK-OV-3 ovarian, 96.2%; with IGROV1 ovarian, 80.6%; in the assay with OVCAR-3 ovarian, 94.2%. The growth in the assay with HS 578T breast is 91.6%.

In the case of `CNS(=O)(=O)Oc1ccc(-c2sc3cc(OS(=O)(=O)NC)ccc3c2C(=O)c2ccc(OCCN3CCCCC3)cc2)cc1`, the growth in the assay on SK-MEL-2 melanoma is 83.7%; with EKVX NSCLC it was 79.6%; in the assay on SN12C renal, 79.5%; in the assay on UO-31 renal, 50.9%; in the assay with TK-10 renal it was 99.5%; in the assay on ACHN renal, 96.8%. Also, the growth in the assay with CAKI-1 renal was 59.3%; in the assay on A498 renal, 76.2%; in the assay with CCRF-CEM leukemia it was 46.5%; in the assay with MOLT-4 leukemia, 23.2%; in the assay on SR leukemia it was 27%; in the assay with RPMI-8226 leukemia, 35.9%. For the same compound, the growth with OVCAR-8 ovarian was 86.6%; in the assay on OVCAR-5 ovarian, 88.3%; in the assay on OVCAR-4 ovarian it was 69.8%; in the assay with SK-OV-3 ovarian, 76.1%; in the assay with IGROV1 ovarian, 85.6%; with OVCAR-3 ovarian, 83.6%. The growth is 58.9% in the assay on HS 578T breast and 71.4% with NCI/ADR-RES ovarian.

`CCOC(=O)CC(S(=O)(=O)c1ccccc1)S(=O)(=O)c1ccccc1`: the growth was 97.4% with SK-MEL-2 melanoma; 113% in the assay on EKVX NSCLC; 95.7% in the assay with SN12C renal; 72.4% in the assay on UO-31 renal; 56.4% with TK-10 renal; 63.6% with ACHN renal. The growth in the assay on CAKI-1 renal was 90.1%; in the assay on A498 renal, 115%; in the assay on CCRF-CEM leukemia it was 62.7%; in the assay with MOLT-4 leukemia it was 87.1%; in the assay on SR leukemia, 89.1%; in the assay on RPMI-8226 leukemia it was 97.4%. The growth was 103% in the assay on OVCAR-8 ovarian; 109% in the assay with OVCAR-5 ovarian; 94% with OVCAR-4 ovarian; 112% in the assay with SK-OV-3 ovarian; 107% in the assay with IGROV1 ovarian; 63.1% in the assay with OVCAR-3 ovarian. Also, the growth in the assay on HS 578T breast is 105%; in the assay on NCI/ADR-RES ovarian, 104%.

As for `NS(=O)(=O)Oc1ccc(NC(=O)C2CCCCCC2)cc1`, the growth with SK-MEL-2 melanoma is 106%; in the assay on EKVX NSCLC, 85.1%; in the assay with SN12C renal it was 99.1%; in the assay with UO-31 renal, 82.1%; in the assay with TK-10 renal, 105%; in the assay with ACHN renal it was 97.3%. Further, the growth is 87.4% in the assay with CAKI-1 renal; 122% in the assay on A498 renal; 89.4% with CCRF-CEM leukemia; 104% in the assay on MOLT-4 leukemia; 98.5% in the assay on SR leukemia; 102% with RPMI-8226 leukemia. Besides, the growth in the assay with OVCAR-8 ovarian is 98.8%; in the assay on OVCAR-5 ovarian, 98.4%; with OVCAR-4 ovarian, 107%; in the assay on SK-OV-3 ovarian it was 99%; in the assay on IGROV1 ovarian, 103%; with OVCAR-3 ovarian it was 102%. For the same compound, the growth with HS 578T breast is 108%; in the assay on NCI/ADR-RES ovarian, 103%.
